IMPase Li inh – qHTS Assay for Identifying the Cell-Membrane Permeable IMPase Inhibitors: Potentiation with Lithium; CHO-M1 cells, IP1 TR-FRET (IP-One), carbachol + lithium; hit rate 0.35% among 210,000; Potency, µM (top dose mostly 59.4 µM), without a hit: top-dose activity, negative = IMPase inhibition, hits mostly inhibitors; AID 1457, 2008;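 note: IP1 builds up when IMPase is blocked and the TR-FRET signal falls; potency is the fitted concentration of half-maximal effect; plate controls were basal vehicle for no effect and high inhibitor control for full effect; nearly all actives have a fitted effect of over 50% in size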
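Steps: plate 2000 CHO-M1 cells per well and culture 16–30 h; add compound and lithium; incubate 30 min, 37C; add d2-IP1 tracer and Eu cryptate anti-IP1 antibody in lysis buffer; read after 10 min at room temperature.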
IMPase inh – qHTS Assay for Identifying the Cell-Membrane Permeable IMPase Inhibitors. Inositol monophosphatase 1 (Rattus norvegicus), P97697. 120,000 tested, under 10 active. inhibition (IP1 accumulation), % at 46.1 µM. CHO-M1 cells, IP1 accumulation, HTRF TR-FRET ratio; active = well fitted curve in the direction sought with a large enough effect in the signal ratio, not every such curve was filed as active; inconclusive = small, poorly fitted or top-dose-only effect, or a change in a side signal; inactive = no such curve, though single readings can be large or run the other way; the % refers to the signal ratio;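 note: cells stimulated with carbachol in lithium chloride buffer; plate controls were DMSO basal wells for no effect and reference inhibitor wells for full effect; higher means more IMPase inhibition seen as more IP1 and lower FRET ratio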
Target sequence (P97697 whole entry, looked up): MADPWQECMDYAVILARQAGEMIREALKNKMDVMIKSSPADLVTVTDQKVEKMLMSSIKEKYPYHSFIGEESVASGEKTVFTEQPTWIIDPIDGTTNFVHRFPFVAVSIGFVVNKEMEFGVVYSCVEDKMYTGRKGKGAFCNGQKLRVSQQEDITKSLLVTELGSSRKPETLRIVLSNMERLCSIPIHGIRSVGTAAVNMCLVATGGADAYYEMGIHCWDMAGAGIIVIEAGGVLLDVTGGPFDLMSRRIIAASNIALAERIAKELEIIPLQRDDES
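Cellular IMPase inhibition is scored as a rise in cytosolic IP1, detected by competitive TR-FRET between d2-labelled IP1 and a europium anti-IP1 antibody. M1-expressing CHO cells were stimulated with carbachol for 30 min at 37C, with lithium (50 mM LiCl) present in the buffer.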
HTT aggregate – qHTS Multiplex Assay to Identify Dual Action Probes in a Cell Model of Huntington: Aggregate Formation (GFP) | Potency, µM (series often up to 46.1 µM), for the others: at the highest dose activity change, negative = inhibition, most hits filed as inhibitors | PC12 HttQ103-GFP aggregates, Acumen cytometry, 40 h | hit rate 1.1% among 220,000; note: potency is the fitted concentration of half-maximal effect; % is set by controls: 0 for no effect and ±100 for the full control effect; nearly all actives have a fitted effect of over 60% in size
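Read-out: GFP aggregate count by laser scanning cytometer (488 nm excitation, 500-530 nm emission, 1–25 µm objects >6 SD above background). Cells: PC12, inducible HTTex1-Q103-GFP, 100 nM tebufenozide; compounds titrated.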
HTT cytoprotect – qHTS Multiplex Assay to Identify Dual Action Probes in a Cell Model of Huntington: Cytoprotection (ATP). PC12 HTT-Q103 induced, cytoprotection, ATP luminescence, 40 h. Potency, µM (highest dose often 56.4 µM), inactives show cytoprotection (ATP increase), actives largely listed as activators. hit rate 0.14% among 230,000. AID 1471, 2008; note: potency is the fitted concentration of half-maximal effect; % of control where 0% means no effect; nearly all actives have a fitted effect of over 45% in size
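PC12 cells with ecdysone-inducible HTT exon 1 Q103-GFP, induced with 100 nM tebufenozide and co-treated with library compounds in a dose series (1536-well, 1500 cells/well). Cytoprotection read as ATP content by ATPlite luminescence.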
LMNA splice mod – qHTS Assay for Modulators of Lamin A Splicing; HeLa LMNA splicing GFP/RFP minigene ratio, 48 h; Potency, µM (series often up to 46.1 µM), for the others: top-dose ratio change, negative = inhibition, most hits filed as inhibitors; hit rate 0.01% among 200,000; active = well fitted inhibition curve with a large enough effect in the signal ratio, with a control signal flat, not every such curve was filed as active; inconclusive = small, poorly fitted or top-dose-only effect, or effect the other way, or a change in a side signal; the % refers to the signal ratio; note: potency is the fitted concentration of half-maximal effect; % is set by controls: 0 for no effect and ±100 for the full control effect
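S3 HeLa cells stably expressing lamin A-EGFP splicing minigene plus DsRed2, 600 cells/well, 48 h compound exposure at 37C. Laser-scanning cytometry; analysed as GFP (500-530 nm)/RFP (575-640 nm) total intensity ratio; 0.5% DMSO vehicle.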
NPSR antagonist – qHTS Assay for Antagonists of the Neuropeptide S Receptor: cAMP Signal Transduction; Q6W5P4; CHO-NPSR cells, cAMP TR-FRET, antagonist mode; Potency, µM (top dose mostly 38.3 µM), for the others: top-dose activity change, negative = inhibition, hits mostly inhibitors; hit rate 1% among 220,000; AID 1461, 2008; note: potency is the fitted concentration of half-maximal effect; % is set by controls: 0 for no effect and ±100 for the full control effect; nearly all actives have a fitted effect of over 50% in size
Target sequence (Q6W5P4 whole entry, looked up): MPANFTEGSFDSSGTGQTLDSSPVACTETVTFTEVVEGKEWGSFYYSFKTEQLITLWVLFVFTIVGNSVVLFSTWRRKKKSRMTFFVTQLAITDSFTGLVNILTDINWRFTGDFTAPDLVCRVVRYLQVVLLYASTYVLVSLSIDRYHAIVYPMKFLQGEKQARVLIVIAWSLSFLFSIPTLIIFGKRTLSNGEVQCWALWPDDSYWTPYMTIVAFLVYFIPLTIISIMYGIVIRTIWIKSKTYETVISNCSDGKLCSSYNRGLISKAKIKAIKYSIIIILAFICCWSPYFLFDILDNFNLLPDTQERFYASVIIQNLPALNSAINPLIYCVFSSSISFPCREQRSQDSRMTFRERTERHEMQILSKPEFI
The depositor's hits bear a star; ? = inconclusive; nt = not tested or not shown; ! = a repeat was not active; [ ] = remark or other dose. An excerpt weighted towards active compounds, which were near 1.6% of everything screened. Unless noted, calls come from the whole dose curve; as a rule, active = well fitted curve in the direction sought with a large enough effect; inconclusive = small, poorly fitted or top-dose-only effect, or another doubt; inactive = no such curve, though single readings can be large; an effect the other way counts as inactive or inconclusive.

SMILES	IMPase Li inh	IMPase inh	HTT aggregate	HTT cytoprotect	LMNA splice mod	NPSR antagonist
CC(C)(C)n1ncc(Oc2ccccc2[N+](=O)[O-])c(Cl)c1=O	2%	nt	13µM*	nt	?	15%
O=C(c1ccc(F)cc1)C1CCN(CCn2c(=O)[nH]c3ccccc3c2=O)CC1	35%	4	25%[9.22 µM]	35%[10 µM]	?	1.6µM*!
CCCN(CCC)S(=O)(=O)c1ccc(N2CCCCS2(=O)=O)cc1	nt	nt	nt	nt	-3%[46 µM]	nt
O=C(CSc1c2c(nc3ccccc13)CCC2)N1CCCC1	5%	nt	?	10µM*	nt	4%
CC1=C(CC(=O)c2ccc(Cl)cc2)C(=O)c2ccccc2C1=O	11%[38.3 µM]	-6	3.5µM*	-152%	?	-7%[46.1 µM]
Cc1ccc(C)c(-n2c3nc(=O)[nH]c(=O)c-3cc3cc([N+](=O)[O-])ccc32)c1	20%	nt	4%	-52%[10 µM]	11µM*	-16%
O=C(CCCN1C(=O)/C(=C/c2ccccc2Cl)SC1=S)NNC(=O)c1ccc(Cl)cc1	nt	nt	-20%[9.22 µM]	8%[10 µM]	nt	-9%
CCCCN(CCCC)S(=O)(=O)c1ccc(C(=O)Nc2nnc(COC)o2)cc1	-3%[38.3 µM]	-8	11µM*	-81%	?	-2%[46.1 µM]
CO[Si](CCCNCCC[Si](OC)(OC)OC)(OC)OC	-9%	nt	nt	-4%	nt	nt
CC(=O)c1c(C)[nH]c(C(=O)COc2cc(C)cc(C)c2)c1C	2%[38.3 µM]	10	-17%	8%	2%	-8%[46.1 µM]
Cc1cc(C(=O)COc2cccc(-n3cnnn3)c2)c(C)n1-c1ccccc1	22%[38.3 µM]	-3	11µM*	-98%	?	-14%[46.1 µM]
CCCCCCCCCCCCC/C=C/[C@@H](O)[C@H](COP(=O)([O-])OCC[N+](C)(C)C)NC(=O)CCCCCCCCCCCCCCCCC	-6%	nt	nt	?	nt	nt
CC(C)N(C)C	-14%	nt	nt	1%	nt	nt
COc1ccc(CNC(=O)c2ccccc2C(=O)O)cc1	-5%	nt	10%	nt	1%	7%
Cc1ccc(OCC(=O)NNC(=S)NC(=O)C(C)(C)C)c(Br)c1	8%	nt	11µM*	nt	nt	-16%
Cc1cc2ncn(CC(=O)O)c2cc1C	-2%	nt	nt	9%[10 µM]	nt	nt
CC(C)OCCCNC1=C(Cl)C(=O)c2ccccc2C1=O	nt	nt	-14%[9.22 µM]	-2%[10 µM]	nt	10µM*
C/C(=N\N=C(N)N)c1cccc(Cl)c1	1%	nt	5µM*	-183%	nt	-2%
CCCNc1nc2c(c(=O)n(C)c(=O)n2C)n1CCc1ccccc1	-10%[38.3 µM]	?	?	-37%	?	-10%[46.1 µM]
CCCCN(CCCC)c1ncnc2nc[nH]c12	1%	nt	?	-33%	19%[46 µM]	-26%
CN[C@]1(C)[C@@H]2CC[C@@H](C2)C1(C)C	nt	-1	nt	-1%[1.9 µM]	nt	nt
O=C(c1ccc(S(=O)(=O)Cc2ccccc2Cl)c([N+](=O)[O-])c1)N1CCN(c2ccccn2)CC1	5%	nt	16µM*	-202%	nt	-8%
CN(N=O)c1ccc(/C=C\c2ccnc3ccccc23)cc1	4%	nt	nt	-6%[10 µM]	nt	nt
CSc1nc(-c2ccc(C)cc2)nc(C(Cl)Cl)n1	5%[38.3 µM]	-4	?	-97%	?	-4%[46.1 µM]
CC(=O)Nc1ccc(Oc2cnc3ccccc3n2)cc1	-1%[38.3 µM]	2	11µM*	23%	10%	-14%[46.1 µM]
SMILES	IMPase Li inh	IMPase inh	HTT aggregate	HTT cytoprotect	LMNA splice mod	NPSR antagonist
COc1ccc(C2CC(C(F)(F)F)n3nc(C(=O)N(C)Cc4cn(C)nc4C)c(Cl)c3N2)cc1 (stereo not given)	6%[38.3 µM]	4	-8%	-11%	3%	-12%[46.1 µM]
Oc1ccc(Cc2cc(Cl)cc(Cl)c2O)cc1Cl	-2%	nt	nt	-2%[10 µM]	nt	nt
Cc1cccc(CS(=O)(=O)c2nnc([C@H](Cc3ccccc3)NC(=O)OC(C)(C)C)o2)c1	21%[38.3 µM]	23	?	-159%	?	?
Cc1c(NC(=O)c2cccc(NS(C)(=O)=O)c2)c(=O)n(-c2ccccc2)n1C	nt	nt	1µM*	8%[10 µM]	nt	56%
O=C(Nc1nccs1)c1cc2c(s1)CCCCC2	9%[38.3 µM]	-5	13µM*	-69%[10 µM]	-14%	?
CCOC(=O)Cn1cnc2c(cnn2-c2ccc(Cl)cc2)c1=O	nt	0	16µM*	-68%	?	-11%[46.1 µM]
COc1ccc(-c2cc(=O)[nH]c(NCc3ccccc3)n2)cc1	13%[38.3 µM]	12	4µM*	-6%[0.074 µM]	-1%	-28%[46.1 µM]
O=c1cc(C(Cl)(Cl)Cl)oc2c1ccc1ccccc12	1%[38.3 µM]	10	7.1µM*	-76%	-18%	4%[46.1 µM]
CN1C(=O)/C(=C/c2ccc(-c3ccccc3[N+](=O)[O-])o2)SC1=Nc1ccc(Cl)c(C(=O)O)c1	-1%	0	26%	13%[10 µM]	-3%	-21%
Cc1ccc2[nH]c3c(N4CCCCCC4)ncnc3c2c1	38%[38.3 µM]	16	8.9µM*	9%[1.9 µM]	?	?
COC(=O)[C@@H]1[C@H]2C[C@H]3c4[nH]c5ccccc5c4CCN3C[C@H]2CC[C@@H]1O	?	nt	nt	-28%	nt	nt
CCc1ccc(-c2nc(NC(=O)c3ccc(OCC(=O)Nc4ccc(F)cc4)c(OC)c3)sc2C)cc1	7.9µM*	?	8%	-14%[10 µM]	-13%	6.3µM*
O=C(NNC(=S)NC(=O)C12CC3CC(CC(C3)C1)C2)c1ccncc1	4%	10	3.2µM*	3%[10 µM]	?	-10%[46.1 µM]
C(=C\c1ccccc1)/CN1CCN(C(c2ccccc2)c2ccccc2)CC1	22%	6	12%	nt	?	13µM*!
COc1ccc(CCn2c(C)cc(C(=O)CSc3nc(N)cc(=O)[nH]3)c2C)cc1	1%[38.3 µM]	5	7.1µM*	-59%	1%	-16%[46.1 µM]
CC(=O)Nc1ccc(NC2=C/C(=N/S(=O)(=O)c3cccs3)c3ccccc3C2=O)cc1	54%	nt	5.6µM*	nt	nt	7.9µM*
Cc1ccc(-n2nnnc2CNC(=O)c2ccccc2F)cc1C	nt	nt	nt	nt	-10%[46 µM]	nt
CCOC(=O)c1sc(NC(=O)CSc2n[nH]c(-c3ccccc3)n2)c(C#N)c1C	17%	1	20µM*	1%[10 µM]	-23%	-3%[46.1 µM]
COC(=O)Cn1cnc2c(cnn2-c2ccccc2)c1=O	-3%	nt	-10%	3%	nt	17%
CC[n+]1c(C=C2C=C(C)OC(C)=C2)sc2ccccc21	25%	nt	4µM*	-97%	nt	-40%
COc1cc2c(cc1OC)CN(Cc1nc3ccsc3c(=O)[nH]1)CC2	18%[38.3 µM]	-4	4µM*	23%[10 µM]	2%	-6%[46.1 µM]

Assay outcomes deposited in PubChem by National Center for Advancing Translational Sciences (NCATS).
